aSyn UTR act: Activators via SNCA 5'UTR binding, MLPCN. alpha-synuclein 5'UTR reporter, activators screen. activity score, % (tested at 7.5 µM), hits read low. 7.1% of 300,000 active; in the data active = activity score below about -60%
Large screens that a line does not name were inactive. The list is a sample of the results.

O=C(Nc1ccccc1)N1CCc2ccccc2C1	aSyn UTR act -126.3
CCOc1ccc(/C=N/N(C)c2ccccc2)cc1OC	aSyn UTR act -250
CSc1cccc(CNC(=O)C2CCC(=O)N(Cc3cccc(C(F)(F)F)c3)C2)c1 (stereo not given)	aSyn UTR act -73
Cc1ccc(O)c(N=CC2=C(O)c3ccccc3C2=O)c1	aSyn UTR act -156.2
O=c1c(Br)c(N2CCCC2)cnn1-c1ccccc1	aSyn UTR act -138
COc1ccc(C(=O)Cc2ccc(F)cc2)c(OC)c1	aSyn UTR act -117
CSc1cccc(NC(=O)c2cnn3ccccc23)c1	aSyn UTR act -100
O=C(Nc1nc2ccccc2[nH]1)c1cccc(F)c1	aSyn UTR act -62
COC(=O)C1=C(C)N(Cc2ccccc2)C(=NCc2cccc(C(F)(F)F)c2)N[C@H]1c1cccc(F)c1	none
[O-]/C(=C(\C(=S)Nc1ccc(SC(F)F)cc1)[n+]1cccc(CO)c1)c1ccc(Cl)s1	aSyn UTR act -71
Cn1c(SCC(=O)c2ccccc2)nnc1-c1cccs1	aSyn UTR act -101.8
COc1cc(SC)ccc1C(=O)Nc1ncc(C)s1	none
O=C1CCCC/C1=C/Nc1ccc(C(=O)O)cc1	aSyn UTR act -72.3
CC1CCCCN1C(=O)CSc1nnc(-c2ccccc2O)o1 (stereo not given)	aSyn UTR act -83.9
COCCNC(=O)C(=O)Nc1ccc(Br)cc1	aSyn UTR act -103
CC(C)(C)C(=O)Nc1nc(-c2ccc3c(c2)OCO3)cs1	aSyn UTR act -147
Cc1cccc(/C(N)=N/OC(=O)Cc2ccccc2)c1	aSyn UTR act -142
Cc1ccc(-n2nnc3ccccc3c2=O)cc1C	aSyn UTR act -149.7
Cc1ccc(NC(=O)c2ccc3nc[nH]c3c2)c(O)c1	aSyn UTR act -98.7
Nc1cc2nc[nH]c2cc1N	aSyn UTR act -100
O=C(CCc1ccccc1)Nc1ccc(F)cc1F	aSyn UTR act -68
COc1ccc(Nc2nc(-c3cccs3)cs2)c(OC)c1	aSyn UTR act -196
COc1ccc(C(=O)Nc2nccs2)cc1OC	aSyn UTR act -71
Cc1ccc(O)c(C=Nc2cc(C)ccc2O)c1	aSyn UTR act -91.7
COc1cnc(-c2ccccn2)nc1N(C)c1ccccc1	none
COc1ccc(C(=O)Nc2nnc(SCC(=O)NC3CCCC3)s2)c(OC)c1	none
CC1=CC(=C2C(=O)c3ccccc3C2=O)C=C(C)N1Cc1ccco1	aSyn UTR act -216.7
O=c1c(-c2ccccc2)c[nH]n1-c1cccc([N+](=O)[O-])c1	aSyn UTR act -86.9
Cc1ccc(OCc2cc(C(=O)N(C)CC3CCOCC3)no2)cc1C	aSyn UTR act -103.7
Cc1nc2cc(NC(=O)C3COc4ccccc4O3)ccc2s1 (stereo not given)	aSyn UTR act -141
CCCCN=Cc1sc2ccc(OCC)cc2c1O	aSyn UTR act -73
CC(=O)c1c(C)[nH]c(C(=O)CSc2nnc(C)s2)c1C	aSyn UTR act -110
Cc1cc(/C=C(\C#N)C(=O)NCc2cccs2)c(C)n1-c1ccccc1F	aSyn UTR act -239.6
N#C/C(=C\c1ccc(Cl)cc1)c1nc(-c2ccco2)cs1	aSyn UTR act -66
Cc1ccc2oc(-c3ccc(NC(=O)CC(C)C)cc3)nc2c1	aSyn UTR act -76.6
C(=N\Nc1nncc2ccccc12)/c1ccccc1	aSyn UTR act -75
O=C(Nc1cccc(Cl)c1Cl)c1ccc(-c2ccccc2)cc1	aSyn UTR act -158.8
Cc1ccc(-c2cc(C(=O)NCc3ccco3)c3ccccc3n2)s1	aSyn UTR act -65
COc1ccc2c(c1)CCc1c(C(=O)N(C)c3ccccc3)noc1-2	aSyn UTR act -132
O=[N+]([O-])c1cccnc1Sc1ccc(Br)cc1	none
O=C(Cn1nnc(-c2ccccc2)n1)N1CCCCC1	aSyn UTR act -70
O=C(CSc1ccc(-c2nc3ccccc3[nH]2)cn1)Nc1ccc2c(c1)OCCO2	aSyn UTR act -234.7
CCOc1ccc(NC(=O)N2CCc3ccccc3C2)cc1	aSyn UTR act -92.1
Cc1cc(N/N=C/c2ccc(O)c(C)c2O)nc(-c2ccccc2O)n1	none
O=C(O)c1ccc(-c2nnc(-c3cccc(Br)c3)o2)cc1	aSyn UTR act -202
COC(=O)c1c(C)[nH]c(C(=O)OCc2ccc(F)cc2)c1C	aSyn UTR act -189
COc1ccc(/C=N/NC(=O)c2cccs2)c2ccccc12	aSyn UTR act -61.6
CCC(=O)C1CCCN(C(=O)c2ccc3nc(-c4cccc(OC)c4)oc3c2)C1 (stereo not given)	aSyn UTR act -84.5
O=C(/C=C/c1ccc(Cl)c(Cl)c1)NC1=NCCS1	aSyn UTR act -104
COC(=O)c1cc(CSc2nc3ccccc3[nH]2)oc1C	aSyn UTR act -173.3
COc1cc2oc(-c3ccc(O)cc3)cc(=O)c2c(O)c1OC	aSyn UTR act -73.4
Cc1ccc(-c2ccc3c(c2)S(=O)(=O)c2ccccc2C3=O)cc1	aSyn UTR act -156
Nc1c(C(=O)Nc2ccc(F)cc2)sc(=S)n1-c1ccccc1F	aSyn UTR act -84
COCCCN=C1NN=C(c2cc(C)n(Cc3ccco3)c2C)CS1	none
C=C(C)CSc1nc2nc(C)c(Br)cc2[nH]1	aSyn UTR act -73.4
CN=C1S/C(=C\c2ccc(N3CCOCC3)c(F)c2)C(=O)N1C	aSyn UTR act -76
COc1nc(-c2ccccc2)ccc1-c1noc(C)n1	aSyn UTR act -112
O=C(Nc1cccc([N+](=O)[O-])c1)Nc1cccs1	aSyn UTR act -110

Assay outcomes (PubChem)
